CYP2C19 act: activators of human cytochrome P450 2C19; P33261; recombinant CYP2C19, luciferin-H EGE luminescence; active compounds read high; 0 = fully inhibited enzyme, 1 = untreated enzyme; activation factor at 5 µM; 96,000 tested, under 10 active; AID 1025;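 active means activation factor of at least 2 at 5 µM in the primary screen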;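 further: 0 = wells with 2.5 mM tranylcypromine and 1 = vehicle-only wells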
Target sequence (P33261 whole entry, looked up): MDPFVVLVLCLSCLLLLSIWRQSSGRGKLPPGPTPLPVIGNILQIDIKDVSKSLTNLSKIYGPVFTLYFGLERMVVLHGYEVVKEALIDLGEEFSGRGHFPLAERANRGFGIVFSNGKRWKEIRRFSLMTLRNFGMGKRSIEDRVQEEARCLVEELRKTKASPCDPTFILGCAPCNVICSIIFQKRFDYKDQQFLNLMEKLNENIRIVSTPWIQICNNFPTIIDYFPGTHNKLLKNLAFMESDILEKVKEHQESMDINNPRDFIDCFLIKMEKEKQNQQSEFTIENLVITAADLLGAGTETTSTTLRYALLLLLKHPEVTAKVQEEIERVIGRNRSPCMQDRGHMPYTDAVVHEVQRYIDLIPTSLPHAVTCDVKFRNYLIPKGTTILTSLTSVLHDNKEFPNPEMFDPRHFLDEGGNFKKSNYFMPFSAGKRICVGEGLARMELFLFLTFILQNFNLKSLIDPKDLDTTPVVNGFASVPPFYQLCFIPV
CYP2C9 inh: blocks human cytochrome P450 2C9 | P11712 | CYP2C9 Supersomes, luciferin-H conversion, luminescence | inhibition, % at 5 µM | 20% of 96,000 active | AID 777;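 active means blocking of liver enzyme CYP2C9 beyond about 50% at 5 µM, limit read from the data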
PLAP act: activators of human placental alkaline phosphatase | P05187 | purified PLAP enzyme, luminescent substrate read-out; active compounds read high | activation fold at 20 µM | 1.2% of 96,000 active; in the data active means activation fold above about 2
CYP2C19 inh: blocks human cytochrome P450 2C19; inhibition, % at 5 µM; CYP2C19 Supersomes, luciferin-H EGE luminescence, 30 min; P33261; 21% of 96,000 active;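 active means CYP2C19 inhibition above a set limit at 5 µM in the primary screen, cut at about 50% in these data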;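 further: plate controls were negative control wells for no effect and 2.5 mM tranylcypromine positive control for full effect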
CYP2C9 act: activators of human CYP2C9 | recombinant CYP2C9, luciferin-H conversion, luminescence; active compounds read high; factor 1 = untreated enzyme, 0 = blocked | activation factor at 5 µM | 1.4% of 96,000 active;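 active means activation factor of 2 or more for CYP2C9 at a 5 µM dose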;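 further: 0 = sulfaphenazole-blocked wells and 1 = vehicle-only wells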
Numbers without * were called inactive; . = no result shown. Sampled rows, rich in hits. Any-hit rate of the full collection: about 31%.

SMILES	CYP2C19 act	CYP2C9 inh	PLAP act	CYP2C19 inh	CYP2C9 act
NS(=O)(=O)c1cccnc1Nc1cccc(Cl)c1Cl	0.7	4	1.2	25	1
CCOC(=O)CNC(=O)CSc1nc2cccnc2n1C1CCCCC1	0.8	2	1	16	1
CCOC(=O)Cn1c(=O)oc2cc(S(=O)(=O)Nc3ccc(N(CC)CC)cc3C)ccc21	0.3	61*	0.9	67*	0.4
COc1ccc(NC(=O)C2CCCN2S(=O)(=O)c2cccc3cccnc23)c(OC)c1 (stereo not drawn)	0.7	92*	1.4	31	0.1
Cc1cc(Cl)c(S(=O)(=O)NCC2CCCO2)cc1OCC(=O)NC1CCCCC1 (stereo not drawn)	0.8	20	1	22	0.8
Cc1ccc(C(=O)NCCCn2ccnc2)cc1[N+](=O)[O-]	0.3	82*	0.9	74*	0.2
COc1ccccc1OCCn1c(C(C)O)nc2ccccc21 (stereo not drawn)	0.1	7	1	85*	0.9
Cc1c(NC(=O)OCCSc2nc(N(C)C)nc(N(C)C)n2)sc(=S)n1C	0.9	5	1	14	0.9
N#CCc1ccc(NS(=O)(=O)c2cccs2)cc1	0.1	72*	1.1	86*	0.3
O=C(Cc1ccccc1)Nc1ccccc1N1CCOCC1	0.7	15	1.1	32	0.9
COc1cccc2c(C)nc(Nc3nc(CSc4nnc(C)s4)cc(=O)[nH]3)nc12	1	4	0.8	4	1
COc1ccccc1CC(=O)Nc1ccc(O)cc1C(=O)O	1.1	2	1	-6	1
O=C(NCC1CCCO1)C1CC(c2ccc(Cl)c(Cl)c2)=NO1 (stereo not drawn)	1	-148	1.1	1	2.5*
O=C(NCc1cccnc1)c1ccc(CS(=O)(=O)c2ccc(Cl)cc2)o1	0	93*	1.2	100*	0.1
COc1ccc(Br)cc1CNC(=O)C1CCN(S(=O)(=O)N2CCCC2)CC1	0.8	-164	1.2	22	2.6*
CCC(CC)C(=O)NCCc1ccc(OC)cc1	0.2	59*	0.7	77*	0.4
CC(=O)/C(C#N)=C1\NC(=O)C(Cc2ccc(C)c(C)c2)S1 (stereo not drawn)	1.1	94*	1	-5	0.1
Cc1ccc2nc(SCc3ccc([N+](=O)[O-])cc3)[nH]c2c1	.	.	1.2	.	.
Cc1cccn2c(=O)c(/C=C(\C#N)S(=O)(=O)c3ccccc3)c(N3CCC(C(N)=O)CC3)nc12	0.7	82*	1.6	30	0.2
COc1ccc(NC(=O)C2CCCCN2S(=O)(=O)c2ccc(F)cc2)c(OC)c1 (stereo not drawn)	0.6	26	1	43	0.7
O=C(Nc1ccc(F)cc1)c1cc(S(=O)(=O)N2CCCCC2)cs1	0.7	49	1	27	0.5
Cc1ccc(S(=O)(=O)N(CCCO)Cc2cc3c(C)ccc(C)c3[nH]c2=O)cc1	0.9	56*	1.7	9	0.4
Cc1ccc(S(=O)(=O)NCCc2ccc(S(N)(=O)=O)cc2)cc1	0.9	48	0.8	13	0.5
CC(C)CC(c1nnnn1CC1CCCO1)N1CCN(c2nc3ccccc3s2)CC1 (stereo not drawn)	0.7	18	1.2	28	0.8
O=C(C(c1ccccc1)c1ccccc1)N1CCN(Cc2ccccn2)CC1	1	9	1.3	4	0.9
SMILES	CYP2C19 act	CYP2C9 inh	PLAP act	CYP2C19 inh	CYP2C9 act
O=C(COc1ncnc2scc(-c3ccc(F)cc3)c12)NCc1ccco1	0.6	-13	1.2	42	1.1
CC(=O)Oc1cc2c(cc1Cl)C1(CC(c3ccccc3Cl)O2)CC(C)(C)NC(=S)N1 (stereo not drawn)	0.8	32	1.6	17	0.7
COc1ccccc1CNc1ncnc2nc[nH]c12	1.1	-14	2.1*	-8	1.1
Cc1ccc(S(=O)(=O)N2CCOCC2)cc1NC(=O)COC(=O)CSc1ccc(Br)cc1C	0.6	-35	1.6	41	1.3
O=C(Nc1ccc(Oc2ccc(Cl)cc2)cc1)c1ncn[nH]1	0.5	3	0.9	54*	1
CCSCCOC(=O)C1=C(C)N(C)C(=O)NC1c1cc(OC)ccc1OC (stereo not drawn)	0.1	79*	1.7	93*	0.2
COc1ccc(C2(C)NC(=O)N(Cc3cc(Cl)cc4c3OCOC4)C2=O)cc1OC (stereo not drawn)	0.4	-177	1.2	65*	2.8*
Cn1c(SCC(=O)NC(=O)NCc2ccco2)nnc1C(F)(F)F	0.9	12	1	15	0.9
O=C(CCCC(=O)N(CC(=O)NC1CCCCC1)CC1CCCO1)Nc1ccccn1 (stereo not drawn)	0.9	15	1.5	8	0.9
N/C(COc1ccc(F)cc1)=N\NC(=O)c1cccnc1Oc1ccccc1	1	1	2*	3	1
C=CCc1c(C)nc(SC(C)C)[nH]c1=O	0.9	-8	0.8	13	1.1
COc1ccc(CNc2nc3c(c(=O)n(Cc4ccc(Cl)cc4)c(=O)n3C)n2C)cc1	0.9	13	1.7	14	0.9
O=C(NCCC1=CCCCC1)c1ccc2c(=O)n3c(nc2c1)CCCCC3	0.3	94*	1.5	75*	0.1
CCCCn1c(SCc2nc(N)nc(Nc3ccccc3C)n2)nc2ccccc2c1=O	0.1	99*	1.5	87*	0
CC(C)C1N(c2ccccc2)C(N)=C(C#N)C1(C#N)C#N (stereo not drawn)	0.5	16	0.9	49	0.8
O=C(CC1NC(=O)NC1=O)Nc1ccccc1 (stereo not drawn)	0.9	68*	0.9	10	0.3
O=C(c1cccnc1)N1CCN(c2c(Cl)cccc2[N+](=O)[O-])CC1	0.2	29	1	82*	0.7
COC(=O)C1C(=O)C2=C(CC1C)NC(C)=C(C(=O)OC1CCCC1)C2c1ccc(N(C)C)cc1 (stereo not drawn)	0.5	82*	1.4	54*	0.2
CC(Sc1nnc(-c2cccs2)n1-c1ccccc1)C(=O)NCc1ccco1 (stereo not drawn)	0.3	82*	1.7	71*	0.2
CCOC(=O)c1sc(N(Cc2ccccc2)C(=O)CSc2nnc(C3CC3)n2N)nc1C	0.4	99*	1.1	62*	0
Cc1cc(C)nc(NN2C(=O)/C(=C/c3ccc(O)cc3)SC2=S)n1	1	-224	0.4	0	3.2*
CC(C)OCCCNC(=O)CN1CCN(Cc2ccccc2Cl)C1=O	0.9	52*	1.3	9	0.5
CCOC(=O)Nc1ccc(C)cc1C	0.8	6	0.8	21	0.9
Clc1cccc(-c2ccc(/C=N/n3cnnc3)o2)c1	0.5	25	1	51*	0.8
CC(=O)Nc1ccc(OCC(O)CN2CCN(S(=O)(=O)c3ccc(NC(C)=O)cc3)CC2)cc1 (stereo not drawn)	0.7	70*	1.6	25	0.3
SMILES	CYP2C19 act	CYP2C9 inh	PLAP act	CYP2C19 inh	CYP2C9 act
CCCCN(CC)C(=O)Cn1ncc2c1-c1cc(C)ccc1OC2	0.2	70*	1.7	77*	0.3
CCOC(=O)C1C(=O)NC(SCC(N)=O)=C(C#N)C1c1ccccc1OCC (stereo not drawn)	0.2	42	1.4	76*	0.6
Cc1ccc2nc(NC(=O)CSCc3ccccc3)sc2c1	1	3	0.8	4	1
Cc1cccc(NC(=S)NNC(=O)c2csc3c2CCCC3)c1	0.7	-13	1	30	1.1
CC(=O)Nc1cc(C(C)(C)C)c(O)c(C(C)(C)C)c1	0.8	88*	1.4	22	0.1
CCOC(=O)CSc1nnc(NCC(=O)OC(C)C)c(=O)[nH]1	1.1	-21	1	-13	1.2
Cc1nc2ccccc2c(=O)n1NC(=O)c1ccccc1Cl	1	44	0.9	-2	0.6
Nc1cc(-c2ccccc2)nn1Cc1ccc(Cl)cc1	0.1	75*	0.9	93*	0.2

High-throughput results (PubChem)
